Compound activity: PubChem, National Center for Advancing Translational Sciences (NCATS)
Only some compounds are listed: those with a hit (about 11% of all), similar ones and a draw of the others.
hNpr1 antagonist = Natriuretic polypeptide receptor (hNpr1) antagonism - Primary qHTS; Atrial natriuretic peptide receptor 1 (Homo sapiens), P16066; HEK293 hNpr1 GloSensor cGMP, ANP-stimulated luminescence; Potency, µM (titrated, usually from 46.3 µM), most hits filed as inhibitors; hit rate 1.6% among 76,000; AID 1347048, 2019; calls by dose curve; further: nearly all actives have a fitted effect of over 60% in size
Target sequence (P16066 whole entry, looked up): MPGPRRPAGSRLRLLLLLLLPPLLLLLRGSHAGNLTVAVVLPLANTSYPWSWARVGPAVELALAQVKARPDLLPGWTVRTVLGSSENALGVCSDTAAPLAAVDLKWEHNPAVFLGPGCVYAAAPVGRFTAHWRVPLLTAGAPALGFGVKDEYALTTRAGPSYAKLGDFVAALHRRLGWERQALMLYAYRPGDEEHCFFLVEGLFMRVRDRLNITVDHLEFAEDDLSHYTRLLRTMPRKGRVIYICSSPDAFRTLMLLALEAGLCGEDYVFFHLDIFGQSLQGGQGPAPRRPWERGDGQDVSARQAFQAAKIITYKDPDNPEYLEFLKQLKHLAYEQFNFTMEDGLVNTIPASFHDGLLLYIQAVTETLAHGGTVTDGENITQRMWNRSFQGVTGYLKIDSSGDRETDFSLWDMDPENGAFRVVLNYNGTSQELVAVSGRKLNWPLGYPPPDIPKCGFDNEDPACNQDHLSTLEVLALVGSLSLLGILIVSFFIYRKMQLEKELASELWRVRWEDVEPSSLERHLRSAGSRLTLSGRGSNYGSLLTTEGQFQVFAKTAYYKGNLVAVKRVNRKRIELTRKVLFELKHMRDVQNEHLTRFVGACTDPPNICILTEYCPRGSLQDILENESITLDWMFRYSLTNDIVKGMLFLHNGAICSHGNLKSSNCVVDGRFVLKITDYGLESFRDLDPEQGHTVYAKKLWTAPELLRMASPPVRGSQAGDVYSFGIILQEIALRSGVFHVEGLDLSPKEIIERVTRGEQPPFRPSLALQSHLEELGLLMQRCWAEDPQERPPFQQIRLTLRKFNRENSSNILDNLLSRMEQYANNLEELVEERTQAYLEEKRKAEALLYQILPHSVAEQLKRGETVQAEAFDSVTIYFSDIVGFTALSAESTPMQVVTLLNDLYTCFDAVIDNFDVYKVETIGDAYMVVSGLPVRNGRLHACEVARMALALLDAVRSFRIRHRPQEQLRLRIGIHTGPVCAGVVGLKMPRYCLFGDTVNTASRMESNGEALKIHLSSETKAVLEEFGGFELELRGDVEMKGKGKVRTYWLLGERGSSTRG
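HEK293 cells stably expressing human Npr1 and cGMP GloSensor pGS-40F, loaded 2 h with 2% GloSensor reagent, given compound 30 min at room temperature. Luminescence read before and 20 min after 0.1 nM hNppA.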
Luciferase inh = Firefly luciferase inhibition profiling of diverse chemical library using quantitative high-throughput screening. Luciferin 4-monooxygenase (Photinus pyralis), P08659. purified P. pyralis luciferase, luminescence, biochemical. Potency, µM (top dose mostly 115 µM), usual class: inhibitors. hit rate 2.5% among 76,000; further: nearly all actives have a fitted effect of over 65% in size
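Cell-free enzyme assay, 10nM P. pyralis luciferase, luciferin and ATP each at 10uM. Inhibition profiled over a 6-point titration, read as luminescence.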
NIH3T3 tox = Cytotoxic Profiling in NIH 3T3 Cell Line of Diverse Libraries Using Quantitative High-Throughput Screening; NIH 3T3 viability, CellTiter-Glo ATP luminescence, 48-72 h; Potency, µM (series often up to 96.7 µM), actives largely listed as inhibitors; hit rate 4.3% among 94,000; further: nearly all actives have a fitted effect of over 55% in size
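Luminescent ATP readout (CellTiter-Glo, 10 min RT) after 48 or 72 hr compound exposure of NIH 3T3 cells seeded at 400 cells/well in 1536-well format; quantitative HTS.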
HEK cytotox = Cytotoxic Profiling in HEK 293 Cell Line of Diverse Libraries Using Quantitative High-Throughput Screening; HEK 293 viability, ATP luminescence (CellTiter-Glo), 48-72 h; Potency, µM (titrated, usually from 115 µM), usual class: inhibitors; hit rate 6.6% among 94,000; further: nearly all actives have a fitted effect of over 60% in size
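HEK 293 seeded at 250 cells/well receive compound via pintool. After 48 or 72 hr at 37 degree Celsius, 5% CO2 and 95% humidity, CellTiter-Glo is dispensed and luminescence read following 10 min at room temperature.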
Of the large screens only hits and unclear results are named; the others gave an inactive call. Unless noted, the call rests on the fitted dose curve; in most records, active means well fitted curve in the direction sought with a large enough effect; inconclusive means small, poorly fitted or top-dose-only effect, or another doubt; inactive means no such curve, though single readings can be large; an effect the other way counts as inactive or inconclusive.

c1ccc(-c2cnc(Nc3ccncc3)c3c2CCO3)cc1	hNpr1 antagonist 25.1µM, Luciferase inh 28.2µM, NIH3T3 tox 44.7µM, HEK cytotox 79.4µM
O=C(c1csc(Cc2ccccc2)n1)N1CC[C@H](CO)[C@@H](O)C1	none
CN(C)c1ccc(C(=O)N[C@H]2CO[C@H]3[C@@H]2OC[C@@H]3n2cc(COc3ccccc3)nn2)cc1	HEK cytotox inconclusive
COc1ccc(F)c(CN2CCCN3CCC[C@H]3C2)c1Cl	NIH3T3 tox inconclusive, HEK cytotox inconclusive
O=C(NCc1ccccc1)C1CN(C2CCCC2)C(=O)N1 (centres undefined)	none (no result: hNpr1 antagonist, Luciferase inh)
Cc1noc2c(NCc3cccnc3)cc(-c3ccc(Cl)cc3)nc12	NIH3T3 tox inconclusive, HEK cytotox 100µM
COc1cccc(-c2ccc(CN3CCCC3C(=O)N3CCOCC3)cc2)c1 (centres undefined)	HEK cytotox inconclusive (no result: hNpr1 antagonist, Luciferase inh)
CN1c2cc(C(=O)Nc3cccc(C(F)(F)F)c3)ccc2C(=O)N2CCCCCC21 (centres undefined)	NIH3T3 tox inconclusive, HEK cytotox inconclusive
O=C(c1ccc2nc(-c3ccc(F)cc3)cn2c1)N1CCC(F)CC1	HEK cytotox inconclusive
CN1c2cc(C(=O)Nc3cc(F)cc(F)c3)ccc2C(=O)N2CCCCC21 (centres undefined)	Luciferase inh inconclusive, NIH3T3 tox inconclusive, HEK cytotox inconclusive
NCCc1cccc(CN2CCC(OCc3ccccc3)CC2)c1	NIH3T3 tox inconclusive, HEK cytotox inconclusive
O=C(Cc1ccc(O)cc1)N1CC(CNc2ccccc2)C2(C1)CN(c1ccccc1)C2 (centres undefined)	NIH3T3 tox 31.6µM, HEK cytotox 50.1µM
CCN1c2cc(C(=O)NCc3cccc(C(F)(F)F)c3)ccc2C(=O)N2CCCCCC21 (centres undefined)	hNpr1 antagonist inconclusive, NIH3T3 tox inconclusive, HEK cytotox 18µM
CN1c2cc(C(=O)N3CCN(c4cccc(Cl)c4)CC3)ccc2C(=O)N2CCCC21 (centres undefined)	HEK cytotox 79µM
O=C(Nc1ccc(Cl)cc1)N1CCN(CCn2nc3n(c2=O)CCCC3)CC1	none (no result: hNpr1 antagonist, Luciferase inh)
COCC(C)Nc1nccc(C2(c3ccccc3Cl)CCNCC2)n1 (centres undefined)	none
CCN(C(=O)CCC(=O)N1CCc2nc3cc(-c4ccc(OC)cc4)[nH]n3c(=O)c2C1)c1ccccc1	Luciferase inh 16µM, NIH3T3 tox inconclusive, HEK cytotox inconclusive
CN(C)c1ccc(CN2CCCC3(C2)C(=NC2CCCCC2)NC(=O)N3c2cc(F)cc(F)c2)cc1 (centres undefined)	NIH3T3 tox inconclusive, HEK cytotox 79µM (no result: hNpr1 antagonist, Luciferase inh)
CN(Cc1ccccc1)C(=O)C1(c2ccc(NC(=O)C3CC3)cc2)CCCCC1	NIH3T3 tox inconclusive, HEK cytotox 35.5µM
O=C1CCN(CC(O)Cc2ccccc2)c2ccccc2CCN1C/C=C/c1ccccc1 (centres undefined)	NIH3T3 tox inconclusive, HEK cytotox 22µM (no result: hNpr1 antagonist, Luciferase inh)
O=C(O)C1CCc2sc(C(=O)N3CCCCCC3)cc2C1 (centres undefined)	Luciferase inh 16µM, NIH3T3 tox inconclusive
CCOC(=O)[C@@H]1[C@@H](OC)C(=O)N(C)C12CCN(S(=O)(=O)c1ccc(NC(C)=O)cc1)CC2	NIH3T3 tox inconclusive (no result: hNpr1 antagonist, Luciferase inh)
COc1ccc(C(=O)N2CCC[C@H]2c2nc(-c3ccc(OC)cc3)no2)cc1	HEK cytotox inconclusive
Cc1nn2c(c1-c1ccccc1OCc1ccccc1)N(Cc1nccn1C)CCC2	NIH3T3 tox inconclusive, HEK cytotox 100µM
Cc1noc2c(NCc3ccncc3)cc(-c3cccc(C(F)(F)F)c3)nc12	NIH3T3 tox 50µM, HEK cytotox 71µM
Cc1ccc(NC(=O)CN2C(=O)NC3(CCS(=O)(=O)CC3)C2=O)cc1C	none
CC(=O)N1CCN(C(=O)c2nc3sccn3c2-c2ccc(F)cc2)CC1	none (no result: hNpr1 antagonist, Luciferase inh)
CCCC1=Nc2cc(C(=O)NCCc3ccc(C)cc3)ccc2Sc2ccc(C)cc21	NIH3T3 tox inconclusive, HEK cytotox inconclusive
COc1ccc(-c2noc([C@@H]3C[C@H](NC(=O)c4ccc(F)cc4)CN3C)n2)cc1	NIH3T3 tox inconclusive, HEK cytotox inconclusive
COc1ccccc1-c1nc(C(=O)NC2CC2)n2ccncc12	NIH3T3 tox 56.2µM, HEK cytotox inconclusive
N#CC1CCN(C(=O)c2ccc3nnc(-c4ccc(Cl)cc4)n3c2)CC1	none (no result: hNpr1 antagonist, Luciferase inh)
O=C1CCCCN1CCNc1ccc(-c2nc(-c3ccccc3F)no2)cn1	Luciferase inh 14µM, NIH3T3 tox inconclusive, HEK cytotox inconclusive
COC(=O)[C@@H]1Cc2c([nH]c3ccccc23)[C@H]2C[C@@H](NCCN3CCOCC3)C[C@@H](c3ccc(F)cc3)N21	NIH3T3 tox inconclusive, HEK cytotox 28.2µM
CS(=O)(=O)N1CCC2(CC1)CC(=O)N(CCCc1ccccc1)C2	none
COCCN1CCN(C(=O)[C@@H]2Cc3cn(Cc4cc(C)on4)c4cccc(c34)[C@H](CC(C)C)N2)CC1	NIH3T3 tox inconclusive
Cc1oc(C(O)c2cccc(O)c2)nc1C(=O)Nc1ccc2c(c1)CNC2=O (centres undefined)	NIH3T3 tox inconclusive
COc1ccccc1Nc1ncc2c(n1)CN(C(=O)Cc1ccc3c(c1)OCO3)CCN2	HEK cytotox inconclusive
CN(C)C[C@@H]1CN(Cc2cccnc2)C[C@H]1NC(=O)C1(c2ccccc2)CC1	HEK cytotox inconclusive
COc1ccc(-c2cn3cc(C(=O)NCC4CC4)nc3s2)cc1	NIH3T3 tox 50µM, HEK cytotox 63µM (no result: hNpr1 antagonist, Luciferase inh)
CCN1c2cc(C(=O)Nc3ccc(Cl)cc3)ccc2C(=O)N2CCCCCC21 (centres undefined)	NIH3T3 tox inconclusive, HEK cytotox 45µM
COc1cccc(-c2ccc(NC(=O)C3CCCN3Cc3cnn(C)c3)cc2)c1 (centres undefined)	NIH3T3 tox inconclusive, HEK cytotox 44.7µM
COc1cc(OC)cc(C(=O)NCCn2ccn3nc(-c4cccc(OC)c4)cc3c2=O)c1	Luciferase inh 17.8µM
COc1ccc(CN2CCCCC23Cc2ccccc2CNC3=O)c(OC)c1 (centres undefined)	none (no result: hNpr1 antagonist, Luciferase inh)
Cc1cccc(-c2cccc(CN3CCC(NC(=O)c4ccccc4)CC3)c2)c1	NIH3T3 tox 25µM, HEK cytotox 35µM (no result: hNpr1 antagonist, Luciferase inh)
O=C(NCc1cccc(F)c1)C1CCc2sc(C(=O)N3CCCCC3)cc2C1 (centres undefined)	hNpr1 antagonist inconclusive, NIH3T3 tox inconclusive, HEK cytotox inconclusive
COc1ccc(N2C(=O)CSC23CCN(C(=O)Nc2ccc([N+](=O)[O-])cc2)CC3)cc1	NIH3T3 tox inconclusive, HEK cytotox 25.1µM
CCCCCNC(=O)C1CCCN1Cc1cccc(-c2ccc(C)c(Cl)c2)c1 (centres undefined)	NIH3T3 tox inconclusive, HEK cytotox 44.7µM (no result: hNpr1 antagonist, Luciferase inh)
COCCNC(=O)c1nc(-c2ccccc2OC)c2cnccn12	NIH3T3 tox inconclusive, HEK cytotox inconclusive
C[C@@H](NC(=O)C1CCCCC1)c1c(-c2ccc(F)cc2)noc1C(=O)O	NIH3T3 tox 40µM
CN(C)c1ccc(NC(=O)c2cc(-c3ccccc3C(F)(F)F)nc3c2cnn3C)cc1	NIH3T3 tox inconclusive, HEK cytotox 25.1µM (no result: hNpr1 antagonist, Luciferase inh)
O=C(NCCOc1cccnc1)c1cn(Cc2cccc(C(F)(F)F)c2)nn1	NIH3T3 tox inconclusive, HEK cytotox 28µM
O=C(Nc1ccc2c(N3CCOCC3)ncnc2c1)c1ccc(F)c(Cl)c1	NIH3T3 tox 35.5µM, HEK cytotox inconclusive
